This passage reports growth results from PubChem BioAssay (NCI).

Common to all, as to assay: NCI-60 one-dose screen, 48 h (100 = growth as untreated, 0 = no growth, -100 = all killed)
The subject of one assay is HCT-15 colon. Particulars: 10 µM unless noted.
For a further assay, the system named is HT29 colon. The settings on record: 10 µM unless noted.
The subject of another assay is SNB-75 CNS. Particulars: 10 µM unless noted.
The test system of the next assay is SNB-19 CNS. The settings on record: 10 µM unless noted.
For a further assay, the system named is U251 CNS. The settings on record: 10 µM unless noted.
The next assay concerns PC-3 prostate. Particulars: 10 µM unless noted.
The next assay concerns SK-MEL-5 melanoma. The settings on record: 10 µM unless noted.
In another assay the test system is UACC-62 melanoma. Particulars: 10 µM unless noted.
The test system of the next assay is SK-MEL-28 melanoma. The settings on record: 10 µM unless noted.
The subject of a further assay is SK-MEL-2 melanoma. Particulars: 10 µM unless noted.
The next assay concerns EKVX NSCLC. Particulars: 10 µM unless noted.
A further assay concerns SN12C renal. Particulars: 10 µM unless noted.
Another assay concerns UO-31 renal. The settings on record: 10 µM unless noted.
Another assay has as its system ACHN renal. Particulars: 10 µM unless noted.
The next assay has as its system CAKI-1 renal. Particulars: 10 µM.
For a further assay, the system named is A498 renal. Particulars: 10 µM unless noted.
A further assay deals with CCRF-CEM leukemia. Particulars: 10 µM unless noted.
A further assay relates to MOLT-4 leukemia. Particulars: 10 µM unless noted.
The next assay concerns LOX IMVI melanoma. Particulars: 10 µM unless noted.
For the next assay, the system named is TK-10 renal. Particulars: 10 µM unless noted.

The panel holds about 83,000 compounds, 20% with a hit somewhere; the sample as a whole holds those more often.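 Values shown are percent growth following 48 h exposure of cells in 96-well plates to a single concentration of compound; below 10 was considered active.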 Values without a mark were called inactive. Active and inactive are the calls of the source.

Turning to `O=C(c1ccc(O)cc1)[C@@H]1[C@@H]2CCCN2[C@@]2(C(=O)N(C(=O)c3ccc(F)cc3)c3ccccc32)[C@H]1c1ccc(F)cc1`, the growth in the assay with HCT-15 colon is 86.6%; in the assay with HT29 colon, 104%; in the assay on SNB-75 CNS, 73.5%; in the assay with SNB-19 CNS, 93.3%; in the assay on U251 CNS, 94.3%; in the assay on PC-3 prostate, 78.3%. Moreover, the growth is 95% in the assay on SK-MEL-5 melanoma; 75.4% in the assay with UACC-62 melanoma; 99.2% in the assay with SK-MEL-28 melanoma; 110% with SK-MEL-2 melanoma; 83.4% with EKVX NSCLC; 87.3% with SN12C renal. For the same molecule, the growth with UO-31 renal is 60.4%; with ACHN renal it was 90%; in the assay with CAKI-1 renal, 70.1%; in the assay on A498 renal, 82.5%; with CCRF-CEM leukemia, 67.2%; with MOLT-4 leukemia, 68%.

As to `COc1cc(CNC(=O)/C=C/c2ccccc2)ccc1OCC(=O)NO`, the growth was 101% in the assay on HCT-15 colon; 104% with HT29 colon; 85.3% in the assay on SNB-75 CNS; 98.9% in the assay on SNB-19 CNS; 101% with U251 CNS; 91% in the assay on PC-3 prostate. The growth with UACC-62 melanoma is 92.3%; in the assay with LOX IMVI melanoma, 91.9%; in the assay on SK-MEL-28 melanoma, 107%; in the assay with SK-MEL-2 melanoma it was 99.6%; in the assay on EKVX NSCLC, 95.2%; with SN12C renal, 95.8%. The growth is 81.8% in the assay with UO-31 renal; 102% in the assay on TK-10 renal; 93.3% with ACHN renal; 91.4% with CAKI-1 renal; 105% in the assay on CCRF-CEM leukemia; 95.7% with MOLT-4 leukemia.

Consider `O=C1Nc2ccc(Cl)cc2/C1=C/c1ccc(OCc2ccc(F)cc2)cc1`, for which the growth was 87.8% with HCT-15 colon; 99.4% with HT29 colon; 89.7% in the assay with SNB-75 CNS; 99.1% in the assay with SNB-19 CNS; 95.4% with U251 CNS; 93.6% in the assay on PC-3 prostate. For the same molecule, the growth in the assay on UACC-62 melanoma was 90.8%; in the assay with LOX IMVI melanoma, 92.8%; in the assay on SK-MEL-28 melanoma, 96.3%; in the assay with EKVX NSCLC it was 90.9%; in the assay with UO-31 renal, 86.4%; in the assay with TK-10 renal it was 99%. Besides, the values for the growth with CAKI-1 renal, with CCRF-CEM leukemia and in the assay with MOLT-4 leukemia were 74.6%, -53.8% (active) and 93.4%, respectively.

Consider `CC1=C2C(=C[C@@](C)(COS(N)(=O)=O)[C@@H]2O)C(=O)[C@](C)(O)C12CC2`, for which the growth with HCT-15 colon was 67.6%; in the assay on HT29 colon, 56.8%; in the assay on SNB-75 CNS it was 72.6%; in the assay on SNB-19 CNS it was 72.4%; in the assay on U251 CNS, 71.8%; in the assay with PC-3 prostate, 58.5%. Also, the growth was 62.1% in the assay with UACC-62 melanoma; 77% in the assay with LOX IMVI melanoma; 87.6% in the assay with SK-MEL-28 melanoma; 41.2% in the assay on SK-MEL-2 melanoma; 94.9% in the assay with EKVX NSCLC; 81.2% in the assay on SN12C renal. The growth was 54.6% in the assay on UO-31 renal; 95.9% in the assay with TK-10 renal; 47.4% with ACHN renal; 85.8% in the assay with CAKI-1 renal; 55.7% in the assay with A498 renal; 97.3% in the assay on MOLT-4 leukemia.

Consider `COc1ccc(-c2nc(SCCC(C)C)nc(N/N=C\c3ccc(O)cc3)c2C#N)cc1`, for which the growth in the assay with HCT-15 colon was 28.2%; in the assay on HT29 colon, 107%; in the assay with SNB-75 CNS it was 77.2%; in the assay on SNB-19 CNS, 60.1%; with U251 CNS, 29.4%; in the assay with PC-3 prostate it was 72.4%. The growth in the assay with SK-MEL-5 melanoma is 89.2%; in the assay with UACC-62 melanoma, 93.9%; in the assay on SK-MEL-28 melanoma, 95%; in the assay with SK-MEL-2 melanoma it was 104%; in the assay on EKVX NSCLC it was 93.1%; in the assay on UO-31 renal, 76.8%. Further, the growth with TK-10 renal is 157%; with ACHN renal, 60.9%; in the assay with CAKI-1 renal, 78%; in the assay with A498 renal, 92.5%; in the assay on CCRF-CEM leukemia, 54.7%; in the assay on MOLT-4 leukemia it was 64.5%.

For `COc1cc(CNC(=O)Cc2ccccc2[N+](=O)[O-])ccc1OCC(=O)NO`, the growth in the assay on HCT-15 colon is 105%; in the assay on HT29 colon, 110%; in the assay on SNB-75 CNS, 95.6%; in the assay on SNB-19 CNS, 98.7%; in the assay with U251 CNS it was 106%; with SK-MEL-5 melanoma, 103%. The growth in the assay on UACC-62 melanoma is 92.7%; with LOX IMVI melanoma it was 100%; with SK-MEL-28 melanoma, 109%; in the assay on SK-MEL-2 melanoma, 104%; in the assay with EKVX NSCLC, 100%; in the assay on SN12C renal, 99.5%. Further, the growth was 83.1% with UO-31 renal; 122% with TK-10 renal; 103% in the assay on ACHN renal; 90.4% in the assay with CAKI-1 renal; 102% in the assay with CCRF-CEM leukemia; 107% with MOLT-4 leukemia.

With `COc1cc(O)c2c(c1)[C@H]1O[C@@H]1C[C@H](O)[C@H](O)C(=O)/C=C\C[C@H](C)OC2=O`, the growth is 28.7% in the assay on HCT-15 colon; 12.6% with HT29 colon; 87.1% in the assay on SNB-75 CNS; 81.3% in the assay on SNB-19 CNS; 72.4% in the assay on U251 CNS; 7.59% (active) in the assay on SK-MEL-5 melanoma. Besides, the growth with UACC-62 melanoma was -12.4% (active); with LOX IMVI melanoma, 32.3%; in the assay on SK-MEL-28 melanoma, 6.98% (active); in the assay on SK-MEL-2 melanoma, 20.1%; in the assay with EKVX NSCLC, 51.8%; with SN12C renal, 53.5%. The growth in the assay with UO-31 renal was 20.4%; in the assay on TK-10 renal, 48.6%; in the assay on ACHN renal, 45.4%; with A498 renal it was 58.9%; in the assay with CCRF-CEM leukemia it was 22.2%; in the assay with MOLT-4 leukemia it was 33.6%.

For `c1ccc(-c2c(-c3ccccc3)[n+](Cc3ccc4ccccc4c3)c(-c3ccccc3)n2Cc2ccc3ccccc3c2)cc1`, the growth with HCT-15 colon was -81.7% (active); in the assay on HT29 colon, -70.1% (active); in the assay on SNB-75 CNS, -78.4% (active); in the assay on SNB-19 CNS it was -94.9% (active); in the assay on U251 CNS, -78.8% (active); in the assay on SK-MEL-5 melanoma, -99.1% (active). Further, the growth with UACC-62 melanoma was -88.6% (active); in the assay on LOX IMVI melanoma, -89.8% (active); in the assay with SK-MEL-28 melanoma, -93.3% (active); in the assay on SK-MEL-2 melanoma it was -67.7% (active); with EKVX NSCLC, -90.1% (active); in the assay on SN12C renal, -91.7% (active). Also, the growth is -95.2% (active) with UO-31 renal; -81.1% (active) in the assay on TK-10 renal; -95.5% (active) in the assay on ACHN renal; -93.4% (active) in the assay on CAKI-1 renal; -21.6% (active) with CCRF-CEM leukemia; -54.1% (active) in the assay on MOLT-4 leukemia.

On to `COc1ccc(N2C(=O)c3cc(OC)c(OC)cc3NC2SCc2ccccc2)cc1` (configuration not stated), for which the growth in the assay on HCT-15 colon was 96.1%; in the assay with HT29 colon, 116%; in the assay with SNB-75 CNS it was 112%; in the assay with SNB-19 CNS, 109%; with U251 CNS, 108%; with SK-MEL-5 melanoma, 97%. For the same molecule, the growth in the assay on UACC-62 melanoma was 93.8%; in the assay with LOX IMVI melanoma, 94.8%; with SK-MEL-28 melanoma, 96.9%; with SK-MEL-2 melanoma it was 99.6%; in the assay with EKVX NSCLC it was 91.8%; in the assay with SN12C renal, 102%. Further, the growth in the assay with UO-31 renal was 88.4%; with ACHN renal, 94.3%; in the assay on CAKI-1 renal, 104%; in the assay on A498 renal, 107%; in the assay on CCRF-CEM leukemia, 105%; in the assay with MOLT-4 leukemia, 88%.

Take `CCOP(=O)(OCC)OC[C@]12CCC(C)(C)C[C@H]1C1=CC[C@@H]3[C@@]4(C)C/C(=C\c5cccnc5)[C@H](OP(=O)(OCC)OCC)C(C)(C)[C@@H]4CC[C@@]3(C)[C@]1(C)CC2`: the growth in the assay on HCT-15 colon was 14.4%; in the assay on HT29 colon, 12%; with SNB-75 CNS, 80.2%; in the assay with SNB-19 CNS, 40%; with U251 CNS, 14.7%; in the assay with SK-MEL-5 melanoma it was -61.3% (active). Moreover, the growth is 25.5% in the assay on UACC-62 melanoma; 22% with LOX IMVI melanoma; 34.5% in the assay with SK-MEL-28 melanoma; 45.1% in the assay with SK-MEL-2 melanoma; 29.9% in the assay with EKVX NSCLC; 29.3% with SN12C renal. Besides, the growth with UO-31 renal is 29.9%; in the assay on TK-10 renal it was 37.3%; in the assay with ACHN renal, 27.8%; in the assay with CAKI-1 renal, 31%; in the assay with CCRF-CEM leukemia, 25.3%; with MOLT-4 leukemia, 9.52% (active).
